Screens as filed in PubChem.
BJeLR lethal: BJeLR cell viability loss; BJeLR (HRASV12) viability, CellTiter-Glo ATP luminescence, 48 h; inhibition, % (no concentration beside the values); hit rate 0.17% among 300,000; AID 1554; in the data active = inhibition above about 50%; inconclusive = no clear call, values can overlap the other calls
Autofluor counter: counter-screen for toxin protease inhibitors: compound fluorescence | compound autofluorescence counterscreen, microsphere flow cytometry; stronger effect = higher value | fluorescence intensity (test concentration not listed) | hit rate 3.1% among 360,000 | AID 624483; in the data active = fluorescence intensity above about 16000; inconclusive = no clear call, values can overlap the other calls
Anthrax LF inh2: anthrax lethal factor protease inhibition. P15917. multiplex microsphere protease cleavage assay, LF. inhibition, % at 10 µM. hit rate 0.12% among 360,000; note: plate controls were buffer without enzyme for full effect and enzyme alone for no effect
BoNT A protease: blocks Botulinum neurotoxin A light chain protease; multiplex microsphere protease substrate cleavage, flow cytometry; inhibition, % at 10 µM; hit rate 0.17% among 360,000; AID 588499; note: plate controls were buffer without enzyme for full effect and enzyme alone for no effect
BoNT F protease: BoNT F light chain protease inhibition. Multiplex microsphere protease cleavage assay, flow cytometry. inhibition, % at 10 µM. hit rate 0.22% among 360,000; in the data active = inhibition above about 35%, passing the limit was not always enough; inconclusive = no clear call, values can overlap the other calls; note: plate controls were buffer without enzyme for full effect and enzyme alone for no effect
Starred values were filed as active, the others as inactive; u = inconclusive; x = no result shown. The list is not random: actives were taken first. Their share in the collection is about 3.5%. Cut-off read from the data, not from the text of the source, unless noted: active = inhibition above about 30%; inconclusive = no clear call, values can overlap the other calls; inactive = below that.

SMILES | BJeLR lethal | Autofluor counter | Anthrax LF inh2 | BoNT A protease | BoNT F protease
COc1cccc2c1C(=O)c1ccc3ccccc3c1C2=O | 2 | 2360 | 28 | 34* | 28
O=C1/C(=C/c2cccs2)N=C(c2cccs2)N1Nc1ccccc1 | 4 | 3520 | 13 | 11 | 0
CC(=O)Nc1ccc(S(=O)(=O)Nc2cccc(-c3nc4ccccc4o3)c2)cc1 | 1 | 6567 | 0 | 2 | -6
O=C(Cn1cnc2ccccc21)NCc1ccccc1 | 2 | 21986* | -12 | 1 | 2
Cn1c(N)c(C(=O)COC(=O)COc2ccc3ccccc3c2)c(=O)n(C)c1=O | 3 | 3322 | -4 | 0 | -1
CC(C)COP(=O)(c1ccc(N(C)C)cc1)C(O)c1ccccn1 (stereo unspecified) | 0 | 10074 | 1 | 1 | 5
COc1ccc(C(=O)N(CN2CCCC2=O)c2cc(C)on2)cc1OC | -5 | 21141* | 2 | 4 | 6
C=CCn1c(C(CCC(C)C)CC(C)(C)O)n[nH]c1=S (stereo unspecified) | -3 | 24772* | 0 | -4 | -6
Cn1nc(-c2ccc(N3CCOCC3)c(NS(=O)(=O)c3ccccc3)c2)c2ccccc2c1=O | -9 | 22480* | -1 | -7 | -5
COc1ccc(CNc2cc(C)ccc2C)c(OC)c1OC | 4 | 19482* | -3 | 0 | -7
O=S(=O)(Nc1cccc2cccnc12)c1ccccc1 | 74* | 5099 | 1 | 2 | 9
O=C(CSc1ncc(-c2ccc(F)cc2)[nH]1)N1CCCCC1 | 14 | 10925 | -7 | 3 | 16
CCOc1cc(CN2CCSCC2)ccc1O | 2 | 16487* | -3 | -2 | -4
O=C(/C=C/c1ccc(Cl)c(Cl)c1)NCc1ccco1 | 4 | 2025 | 2 | 3 | 35*
Cc1cc2nc(-c3cccnc3SCC(=O)NCc3ccco3)[nH]c2cc1C | 14 | 22154* | 2 | 3 | 2
Cc1nnc(SC(C)C(=O)Nc2ccc(S(=O)(=O)N3CCCCCC3)cc2)s1 (stereo unspecified) | 9 | 22908* | -2 | 0 | -1
O=C(/C=C/c1cccc(Cl)c1)NCc1ccncc1 | -12 | 2046 | 0 | -1 | -3
COc1cccc(NC(=O)COc2cccc(-n3cnnn3)c2)c1 | 1 | 4517 | -5 | 0 | -2
COc1ccc(C(=O)Nc2nc3ccccc3s2)c(OC)c1 | 53* | 3603 | 1 | -4 | -18
COc1ccc(NC(=O)c2c(C)noc2C(C)C)cc1S(=O)(=O)N1CCCCC1 | x | 3770 | 4 | 1 | -1
O=C(CNC(=O)c1ccccc1)c1ccccc1 | 7 | 3571 | 1 | 0 | 0
CCCC(=O)Nc1ccc(C#Cc2ccccc2)cc1 | -9 | 18787* | -8 | 4 | 5
Cc1ccc(-c2ccc(/C=C/C(=O)c3ccccc3)o2)cc1 | -13 | 2633 | 19 | 44* | 7
Cc1ccc(S(=O)(=O)N2CCN(CC(=O)NC3CCCc4ccccc43)CC2)c(C)c1 (stereo unspecified) | -9 | 4671 | -7 | 0 | -5
COc1ccc(-n2nc(C(=O)NCC(=O)NCc3ccco3)c3ccccc3c2=O)cc1Cl | -4 | 21931* | -4 | 1 | 2
SMILES | BJeLR lethal | Autofluor counter | Anthrax LF inh2 | BoNT A protease | BoNT F protease
COC(=O)c1ccccc1NC(=S)NC(=O)COc1ccccc1Cl | -9 | 20710* | -6 | u | -6
COc1cc(CN2C[C@@H](CO)O[C@@H](n3cnc4c(Nc5ccccc5)ncnc43)C2)cc(OC)c1OC | x | 3910 | -2 | 0 | -4
COCCNC(=O)CCCCCn1c(=S)[nH]c2ccccc2c1=O | 4 | 22614* | 2 | u | 1
CCOC(=O)Cn1c(-c2cccnc2Cl)nc2cc(C)c(C)cc21 | 3 | 22326* | 1 | 0 | 1
O=C(O)c1cn(-c2ccccc2)nc1-c1ccc(Cl)cc1 | 3 | 17250* | -9 | -6 | -9
NC(=O)c1cc(S(=O)(=O)NC2CCCCC2)co1 | 2 | 22647* | -2 | u | -3
CCOC(=O)CN(C(=O)CSc1nnc(CNc2ccc(F)cc2)o1)c1ccccc1 | -8 | 7297 | -4 | 3 | 1
CC(C)c1ccc(CN2CCC2(C)C(=O)Nc2cnc3ccccc3c2)cc1 (stereo unspecified) | x | 3823 | -1 | 0 | 1
CC(C)COC(=O)c1cc(-c2ccc(/C=N/n3cnnc3)o2)ccc1Cl | 3 | 22229* | -2 | 1 | 0
CCc1ccc(C(=O)NC2CCCCC2)s1 | -7 | 20340* | -4 | -3 | -3
CC1CCN(S(=O)(=O)c2ccc3c(c2)c(=O)c(C(=O)NCc2ccco2)cn3C)CC1 | 18 | 3321 | 0 | 2 | 38*
COc1ccc(N2C(=O)C3C4C=CC(C4)C3C2=O)c([N+](=O)[O-])c1 (stereo unspecified) | 0 | 3455 | -1 | 0 | 1
Cc1ccc(C)c(S(=O)(=O)N2CCN(CC(=O)Nc3ccc4c(c3)OCCO4)CC2)c1 | 2 | 24103* | 3 | -1 | -2
CCOC(=O)c1c(NC(=O)CSc2nnc(-c3ccccc3)o2)sc(C(C)=O)c1C | -1 | 3371 | -5 | 1 | -13
CCS(=O)(=O)N1Cc2ccccc2CC1C(=O)N1CCN(c2cccc(C)c2C)CC1 (stereo unspecified) | 0 | 23317* | -5 | 2 | -2
O=c1sc2ccccc2n1CCOc1ccccc1 | -3 | 23573* | -3 | -2 | -4
Cc1ccc(CC(CC(=O)O)C(=O)Nc2ccc(Cl)cc2)cc1 (stereo unspecified) | -1 | 3602 | -4 | -2 | -6
CCCC(=O)Nc1c(-c2cccs2)c(=O)c2ccccc2n1C | -7 | 21477* | 0 | 2 | -1
NC(=O)C1CCCN(CC(O)COCc2ccc(Cl)cc2)C1 (stereo unspecified) | -2 | 2961 | -1 | 0 | -6
O=C(Nc1ccccc1)c1ccc2nc(-c3ccco3)c(-c3ccco3)nc2c1 | 4 | 19000* | 19 | u | 24
CCC(=O)Oc1ccc(C(=O)Nc2ccc3c(c2)C(=O)N(C2CCCCC2)C3=O)cc1 | -1 | 19149* | -4 | 3 | 4
CC1=C(C(=O)N2CCOCC2)CC(CC(=O)NCCCCc2ccccc2)C(=O)N1CCC1=CCCCC1 (stereo unspecified) | x | 3022 | -1 | -1 | -7
CCC(=O)Nc1sccc1C(=O)OC | 2 | 22995* | -8 | u | -1
CCOC(=O)c1cc(C)n(Cc2ccc(OCC)c(OC)c2)c1C | -8 | 17147* | -16 | 10 | 10
C=CCc1cccc2cc(C(=O)NC(C)(C)C)c(=O)oc12 | 2 | 2128 | -1 | 0 | -10
CCCn1nnnc1-c1ccc(Cl)cc1 | -6 | 19416* | -1 | 0 | -4
COC(=O)c1ccc(NC(=O)c2cccc(Cl)c2)o1 | -1 | 23122* | -3 | -1 | -4
N#C/C(=C\C=C\c1ccccc1)c1nc(-c2ccc3c(c2)OCO3)cs1 | 2 | 3363 | 21 | 52* | 10
O=C(NCCN1CCCC1)C(c1ccccc1)c1ccccc1 | 3 | u | -53 | -60 | u
CCc1nc2ccc(C)cc2c(C(=O)NC2CCCCC2C)c1C (stereo unspecified) | -5 | 18786* | -8 | u | 4
